The text below walks through data of PubChem BioAssay (NCI).

Among the test systems are T-47D breast; BT-549 breast; MDA-MB-435 melanoma; SW-620 colon; MCF7 breast; HCT-116 colon; HCC-2998 colon; KM12 colon.
Assay in all cases: NCI-60 one-dose screen, 48 h (100 = growth as untreated, 0 = no growth, -100 = all killed)
Conditions in all cases: 10 µM unless noted

Where “and” joins values, the source holds several entries; their conditions need not be identical. Equal entries are not always repeated. Compounds without any hit were thinned out: in the full panel of roughly 83,000, 20% have a hit.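 Interpretation: 100, growth as untreated; towards 0, rising growth inhibition; 0, no net growth; 0 to -100, cell death. Compounds scoring below 10 were considered active.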 Values without a mark were called inactive. Calls of active or inactive are those of the source.

For `Cc1ccc(NC(=O)c2ccc(CN3CCN(C)CC3)cc2)cc1Nc1nccc(-c2cccnc2)n1`, the growth in the assay on T-47D breast is 81.4% and 57.8%; in the assay with BT-549 breast, 105% and 61.1%; in the assay with MDA-MB-435 melanoma, 92.6% and 77.7%; in the assay on SW-620 colon it was 110% and 88.6%; with MCF7 breast, 91.9% and 55.7%; in the assay with HCT-116 colon, 81.4% and 55.1%. In addition, the growth with HCC-2998 colon was 122% and 96.8%; with KM12 colon, 107% and 69%.

Take `O=S(=O)(Nc1cc(Sc2cccc3cccnc23)c(O)c2ccccc12)c1ccc(F)cc1`: the growth is -40.3% (active) with T-47D breast; 30.7% with BT-549 breast; 7.68% (active) with MDA-MB-435 melanoma; -69.3% (active) with SW-620 colon; -53.4% (active) in the assay on MCF7 breast; -88.5% (active) in the assay on HCT-116 colon. The growth is 40% with HCC-2998 colon and 16.5% in the assay on KM12 colon.

Take `COc1ccc(/C=N/C2=C(C#N)C(c3ccccc3)c3c(ccc4ccccc34)O2)cc1` (configuration not stated): the growth is 36.3% with T-47D breast; 35.7% in the assay on BT-549 breast; -59.2% (active) in the assay on MDA-MB-435 melanoma; 29.4% with SW-620 colon; 15.4% with MCF7 breast; 24.8% in the assay on HCT-116 colon. Besides, the figures for the growth with HCC-2998 colon and with KM12 colon were 48.8% and 29.1%, respectively.

`CC1=C2[C@@H](CC1)[C@]1(C)O[C@@](C3CC3)(C[C@H]1OC(=O)CO)[C@H]2OC(=O)/C=C/c1ccccc1`: the growth was 82.2% in the assay on T-47D breast; 6.63% (active) with BT-549 breast; 104% in the assay with MDA-MB-435 melanoma; 103% in the assay on SW-620 colon; 96.4% with MCF7 breast; 89.4% in the assay on HCT-116 colon. In addition, the growth in the assay on HCC-2998 colon is 88.4%; in the assay on KM12 colon, 97.1%.

Take `O=C(N/N=C/c1ccc(O)cc1O)c1cccc(Nc2ccnc(C(F)(F)F)c2)c1`: the growth was 28.8% in the assay with T-47D breast; 42.3% in the assay on BT-549 breast; 41% with MDA-MB-435 melanoma; 35.7% with SW-620 colon; 21.2% in the assay with MCF7 breast; 12.3% with HCT-116 colon. The results for the growth in the assay on HCC-2998 colon and in the assay on KM12 colon were 33.7% and 34.7%, respectively.

For the molecule `Clc1ccc(CNc2ccc3nc(CCC4CCCCC4)[nH]c3c2)cc1`, the growth in the assay with T-47D breast is 24.3%; in the assay on BT-549 breast, 83.3%; in the assay on MDA-MB-435 melanoma it was 66.4%; with SW-620 colon, 26.2%; with MCF7 breast, 37.9%; in the assay on HCT-116 colon, 36.2%. The growth in the assay on HCC-2998 colon was -57.6% (active); in the assay with KM12 colon, 50.7%.

As to `O=C(NCc1ccc(Cn2c(=O)sn(-c3ccc(Cl)cc3)c2=O)cc1)OCc1ccc2c(Cl)cc(Cl)c(O)c2n1`, the growth is 60.2% in the assay with T-47D breast; 60.6% in the assay with BT-549 breast; 54.7% with MDA-MB-435 melanoma; 49.3% in the assay with SW-620 colon; 50.3% in the assay on MCF7 breast; 29.3% with HCT-116 colon. Besides, the growth in the assay on HCC-2998 colon was 67.9%; in the assay with KM12 colon it was 23.5%.

On to `Cn1cc(-c2csc(-c3c[nH]c4ccc(F)cc34)n2)c2cnccc21`, for which the growth in the assay on T-47D breast is -65% (active); in the assay with BT-549 breast it was 76.6%; with MDA-MB-435 melanoma, -90.5% (active); with SW-620 colon, -86.7% (active); with MCF7 breast, -25.1% (active); in the assay with HCT-116 colon, -89.9% (active). In addition, the values for the growth in the assay with HCC-2998 colon and in the assay on KM12 colon were -54.9% (active) and -11.8% (active), respectively.

As to `CCN(CC)CCOc1ccccc1C`, the growth in the assay with T-47D breast is 98.3%; with BT-549 breast, 102%; in the assay with MDA-MB-435 melanoma, 106%; with SW-620 colon, 107%; with MCF7 breast, 100%; in the assay on HCT-116 colon, 98.3%. Further, the growth in the assay with HCC-2998 colon and with KM12 colon was 107% in each case.

As to `COc1c(O)c(O)cc2c3c(oc12)CC(c1ccc2c(c1)OCO2)CC3=O` (configuration not stated), the growth is 43.8% in the assay with T-47D breast; 56.2% with BT-549 breast; 39.8% in the assay on MDA-MB-435 melanoma; 38.7% in the assay with SW-620 colon; 35.5% with MCF7 breast; 32.1% in the assay with HCT-116 colon. Moreover, the growth is 92.9% in the assay with HCC-2998 colon and 66% in the assay with KM12 colon.

For the molecule `CCN(CC)CCCN1C(=O)c2c(c(C)c3c(oc4cc(OC)ccc43)c2C)C1=O`, the growth is 112% with T-47D breast; 98.8% in the assay on BT-549 breast; 103% in the assay on MDA-MB-435 melanoma; 87.3% with SW-620 colon; -14.7% (active) with MCF7 breast; 74.3% in the assay on HCT-116 colon. Moreover, the growth in the assay on HCC-2998 colon is 98.1%; in the assay on KM12 colon, 96.9%.

As to `CCC(=O)Oc1cc(Cl)c(Cl)cc1Cl`, the growth in the assay with T-47D breast was 101%; in the assay with BT-549 breast, 102%; in the assay on MDA-MB-435 melanoma, 107%; with SW-620 colon it was 107%; with MCF7 breast, 93%; with HCT-116 colon, 94.3%. Further, the growth is 94.8% in the assay on HCC-2998 colon and 107% in the assay with KM12 colon.

For `NCCOCCOc1ccccc1`, the growth was 101% in the assay with T-47D breast; 106% with BT-549 breast; 107% in the assay with MDA-MB-435 melanoma; 102% with SW-620 colon; 91.2% in the assay on MCF7 breast; 99.4% in the assay with HCT-116 colon. Also, the growth is 94.2% in the assay with HCC-2998 colon and 105% in the assay with KM12 colon.

Consider `N=C(N)c1ccc(-c2ccc(-c3ccc(Cl)c(Cl)c3)s2)cc1`, for which the growth was 62.1% with T-47D breast; 109% with BT-549 breast; 14.4% in the assay with MDA-MB-435 melanoma; -65.1% (active) in the assay on SW-620 colon; -62.4% (active) in the assay with MCF7 breast; -46.6% (active) with HCT-116 colon. In addition, the growth with HCC-2998 colon is -53.7% (active); with KM12 colon, -91.4% (active).
